{"source": "PubChem BioAssay AID463173", "about": "(ICCB-Longwood Screening Facility, Harvard Medical School, 2010)", "note": "Out of some 52,000 compounds screened, about 4,300 (8.3%) were called active. No stated cut-off is given here; in the data, active means survival mostly below about 52% (no sharp cut-off); inactive means mostly above about 56%. The sample as a whole holds a higher share of actives than the screen did.", "data": [{"test_system": "DeltatarO mutant", "assay": "S. aureus survival, RN4220 and DeltatarO strains – OD600, teichoic acid synthesis inhibitors, primary screen (AID 463173)", "details": "S. aureus RN4220 wild type/DeltatarO growth, OD600, 18 h, stronger effect = lower value, screened at 18.75 µg/mL (by protocol)", "values": [{"smiles": "Cc1ccc(NC(=O)Cn2ccn(Cc3ccc(Cl)cc3)c(=O)c2=O)cc1C", "survival": "111% (inactive)"}, {"smiles": "C=CCNC(=O)c1cc2sccc2n1Cc1ccccc1", "survival": "85% (inactive)"}, {"smiles": "CCc1ccc(NC(=O)Cn2c(=O)n(CCCCC(=O)NCc3ccc4c(c3)OCO4)c(=O)c3ccccc32)cc1", "survival": "87% (inactive)"}, {"smiles": "CCOC(=O)c1c(-c2ccccc2)oc2cc(Br)c(OCc3ccccc3)cc12", "survival": "36% (active)"}, {"smiles": "O=C(COc1ccc(Cl)cc1)OCc1cc(=O)n2nc(C3CC3)sc2n1", "survival": "83% (inactive)"}, {"smiles": "COc1ccc(NC(=O)c2c(NC(=O)COc3ccc(Cl)cc3)sc3c2CCCCC3)cc1", "survival": "135% (inactive)"}, {"smiles": "CCOCN(C(=O)Cn1c(CC(C)C)nc2ccccc21)c1c(C)cccc1CC", "survival": "-12% (active)"}, {"smiles": "Cc1cc2c(cc3c(SCc4ccccc4Cl)nnc(C)n32)o1", "survival": "49% (active)"}, {"smiles": "Cc1ccc(OCCn2c(CCNC(=O)C3CCCCC3)nc3ccccc32)cc1", "survival": "61% (inactive)"}, {"smiles": "O=S(=O)(NCc1nc2cccnc2n1Cc1ccc(F)cc1)c1ccc(Cl)s1", "survival": "-5% (active)"}, {"smiles": "O=C(c1ccco1)N1CCN(Cc2cccc(Br)c2)CC1", "survival": "95% (inactive)"}, {"smiles": "CCC(CC)C(=O)Nc1ccc(C(=O)OCc2cc(=O)n3nc(C4CC4)sc3n2)cc1", "survival": "80% (inactive)"}, {"smiles": "COc1cccc(CNC(=O)c2ccc3c(c2)nc2n3CCC(C)C2)c1", "note": "(stereo not given)", "survival": "72% (inactive)"}, {"smiles": "CCOC(=O)N1CCc2c(sc3c2c(=O)n(Cc2ccccc2)c(=O)n3CC(=O)Nc2ccc(C)cc2C)C1", "survival": "71% (inactive)"}, {"smiles": "O=C(CN1C(=O)C2(SCC(=O)N2c2ccccc2)c2ccccc21)NCCc1ccccc1", "note": "(stereo not given)", "survival": "116% (inactive)"}, {"smiles": "Cc1ccc2oc(C(=O)Nc3ccc(S(=O)(=O)N4CCCC(C)C4)cc3)cc(=O)c2c1", "note": "(stereo not given)", "survival": "69% (inactive)"}, {"smiles": "C=CCC1N(c2ccccc2)C(=O)C2C(C(=O)O)C3C=CC21O3", "note": "(stereo not given)", "survival": "103% (inactive)"}, {"smiles": "Cc1ccc(-c2onc(C)c2C)cc1S(=O)(=O)Nc1ccc(Cl)cn1", "survival": "97% (inactive)"}, {"smiles": "Cc1nc(-c2ccccc2)sc1-c1ccc(SCC(=O)Nc2ccccc2)nn1", "survival": "24% (inactive)"}, {"smiles": "CCOc1ccc(-n2c(CCC(=O)O)ccc2-c2ccc(Br)cc2)cc1", "survival": "48% (active)"}, {"smiles": "CCN(Cc1ccccc1)C(=O)C1CCN(S(=O)(=O)c2ccc3c(c2)CCCN3C(C)=O)CC1", "survival": "80% (inactive)"}, {"smiles": "COc1cc(NC(=O)CC2C(=O)N(c3cccc(C)c3)C(=O)N2Cc2ccc(F)cc2)cc(OC)c1", "note": "(stereo not given)", "survival": "94% (inactive)"}, {"smiles": "COc1ccc(-c2nc3nc(C)cc(N4CCN(c5cccc(C(F)(F)F)c5)CC4)n3n2)cc1", "survival": "45% (inactive)"}, {"smiles": "Cn1c(=O)c2sccc2n2c(CCCC(=O)Nc3ccc(Oc4ccc(Cl)cc4)cc3)nnc12", "survival": "24% (active)"}, {"smiles": "COc1cccc(C2CC(=O)Nc3c2c(=O)n(C)c2nc4ccccc4n32)c1", "note": "(stereo not given)", "survival": "67% (inactive)"}, {"smiles": "COc1ccc(CCC(=O)NCCc2csc(-c3cccc(F)c3)n2)cc1", "survival": "83% (inactive)"}, {"smiles": "O=C(Cc1csc2ccccc12)NCc1cccc(Br)c1", "survival": "84% (inactive)"}, {"smiles": "CCOC(=O)c1[nH]c2ccccc2c1NC(=O)c1cc(OC)cc(OC)c1", "survival": "48% (active)"}, {"smiles": "COc1ccc(-c2cc(-c3ccccc3)nc(SCC(=O)Nc3ccccc3F)c2C#N)cc1", "survival": "140% (inactive)"}, {"smiles": "O=C(NC12CC3CC(CC(C3)C1)C2)N1CCC(O)(c2ccc3c(c2)OCO3)CC1", "survival": "81% (inactive)"}, {"smiles": "CN1CCN(CC(=O)NCCc2ccc(F)cc2)CC1", "survival": "83% (inactive)"}, {"smiles": "O=C(Nc1nc2c(s1)CCCCCC2)Nc1ccc(F)cc1F", "survival": "0% (active)"}, {"smiles": "Cc1ccc(OCCn2c(CNc3cccc(C)c3)nc3ccccc32)cc1", "survival": "-3% (active)"}, {"smiles": "CSc1ccc(CCNC(=O)c2c(C)oc3ncn(C)c(=O)c23)cc1", "survival": "-2% (active)"}, {"smiles": "COC(=O)c1nnn(-c2ccc(Br)cc2)c1C(=O)OC", "survival": "79% (inactive)"}, {"smiles": "COc1cc(C(=O)N2CCC(c3ccncc3)CC2)cc(OC)c1OC", "survival": "88% (inactive)"}, {"smiles": "CCOc1ccccc1Nc1sc(C(=O)c2ccc(Cl)cc2)c(N)c1C#N", "survival": "94% (inactive)"}, {"smiles": "Cc1ccc(N2C(=O)C(CC(=O)Nc3ccc(F)cc3)N(CCC3=CCCCC3)C2=O)cc1", "note": "(stereo not given)", "survival": "55% (active)"}, {"smiles": "COc1ccc(-c2nc(CSCC(=O)N3CCN(c4ccc(F)cc4)CC3)c(C)o2)cc1", "survival": "57% (inactive)"}, {"smiles": "CCc1ccc(CNC(=O)c2ccc(CS(=O)(=O)Cc3ccccc3C)o2)cc1", "survival": "79% (inactive)"}, {"smiles": "CCCOc1ccc(CNC(=O)Cn2c(=O)oc3ccccc32)cc1", "survival": "80% (inactive)"}, {"smiles": "Cc1cc(C)cc(NS(=O)(=O)c2ccc(-n3cccn3)cc2)c1", "survival": "75% (inactive)"}, {"smiles": "CCCOc1ccc(NC(=O)CC2C(=O)N(c3ccc(F)cc3)C(=O)N2CC(C)C)cc1", "note": "(stereo not given)", "survival": "64% (inactive)"}, {"smiles": "O=C(NCc1ccc(F)cc1)c1ccc2c(O)c(S(=O)(=O)c3ccccc3)c(=O)[nH]c2c1", "survival": "66% (inactive)"}, {"smiles": "COc1ccccc1-c1ccnc2[nH]n(-c3ccccc3)c(=O)c12", "survival": "64% (inactive)"}, {"smiles": "Cn1cnnc1SCC(=O)O", "survival": "85% (inactive)"}, {"smiles": "COc1ccc(CNC(=O)C(=O)NCC(c2ccco2)S(=O)(=O)c2cccs2)cc1", "note": "(stereo not given)", "survival": "60% (inactive)"}, {"smiles": "COc1ccc(CCNC(=O)c2nc(SCc3ccc(F)cc3)ncc2Cl)cc1OC", "survival": "46% (active)"}, {"smiles": "COc1ccc(CCNc2nc(-c3ccc(C)cc3)cc(C(F)F)n2)cc1OC", "survival": "87% (inactive)"}, {"smiles": "COc1ccc(-c2ccc(=O)n(CC(=O)Nc3ccc(N(C)C)cc3)n2)cc1", "survival": "90% (inactive)"}, {"smiles": "CN1C(=O)Cc2cc(S(=O)(=O)N3CCN(c4cccc(C(F)(F)F)c4)CC3)ccc21", "survival": "116% (inactive)"}, {"smiles": "Cc1cccc(-c2nc3cc(NC(=O)COc4ccccc4F)ccc3o2)c1", "survival": "103% (inactive)"}, {"smiles": "Cc1ccccc1NC(=O)c1ccc2nc(Cc3ccccc3)oc2c1", "survival": "102% (inactive)"}, {"smiles": "COc1ccc(OCC(=O)OCc2cc(=O)n3nc(C4CC4)sc3n2)cc1", "survival": "61% (inactive)"}, {"smiles": "Cc1ccc(S(=O)(=O)Nc2nc3n(n2)C(c2ccc(F)cc2)C=C(c2ccccc2)N3)cc1", "note": "(stereo not given)", "survival": "29% (active)"}, {"smiles": "CC1=C(C(=O)OC2CCCC2)C(c2ccccc2Cl)CC(=O)N1", "note": "(stereo not given)", "survival": "70% (inactive)"}, {"smiles": "Cc1cccc(CNC(=O)c2ccc(Cn3c(SCc4ccccc4)nc4cccnc43)cc2)c1", "survival": "92% (inactive)"}, {"smiles": "CC1=CCC(C(=O)Nc2nc3ccccc3s2)C(C(=O)O)C1", "note": "(stereo not given)", "survival": "49% (inactive)"}, {"smiles": "Cc1ccccc1NC(=O)/C(C#N)=C/c1ccc(Cl)cc1Cl", "survival": "32% (active)"}, {"smiles": "O=C(c1cccs1)N1CCCC(c2nc3c(nnn3Cc3ccc(F)cc3)c(=O)[nH]2)C1", "note": "(stereo not given)", "survival": "101% (inactive)"}, {"smiles": "Cc1ccccc1Cn1c(CN2CCC(C(=O)NCCN(C)C)CC2)cc2ccccc21", "survival": "112% (inactive)"}, {"smiles": "O=C(NCc1cccc(F)c1)c1cccc(NC(=O)c2nsc3ccccc23)c1", "survival": "85% (inactive)"}, {"smiles": "CCc1ccccc1NC(=O)Cn1cc(C(=O)c2ccncc2)c(=O)c2cc(C)ccc21", "survival": "83% (inactive)"}, {"smiles": "COC(=O)c1ccc(N2C(=O)c3ccc(N)cc3C2=O)cc1", "survival": "73% (inactive)"}, {"smiles": "CCN1CCN(c2ccc(NC(=O)COc3ccccc3)cc2)CC1", "survival": "106% (inactive)"}, {"smiles": "Cc1ccc(C(=O)NCCSc2c(C)[nH]c3ccccc23)cc1C", "survival": "55% (inactive)"}, {"smiles": "Cc1ccc(NC(=O)CSc2cc(=O)n(C)c3ccc(Cl)cc23)c(Br)c1", "survival": "79% (inactive)"}, {"smiles": "CCOc1cccc(C(=O)Nc2ccc3oc(-c4ccncc4)nc3c2)c1", "survival": "70% (inactive)"}, {"smiles": "CC1(C)Oc2ccc3ccc(=O)oc3c2-c2cn[nH]c21", "survival": "69% (inactive)"}, {"smiles": "CCCCCn1c(CCNC(=O)c2cccc(C)c2)nc2ccccc21", "survival": "32% (active)"}, {"smiles": "O=C(Nc1onc2c1CCCC2)c1ccc(Cl)cc1", "survival": "77% (inactive)"}, {"smiles": "COc1cccc(Cc2nc3ccccc3nc2SCC(=O)Nc2ccccc2F)c1", "survival": "67% (inactive)"}, {"smiles": "COc1ccc(CNc2nc(-c3ccco3)nn2S(=O)(=O)c2ccc3ccccc3c2)cc1OC", "survival": "58% (active)"}, {"smiles": "Cc1ccc(-c2nnc(Nc3cccc(Cl)c3)c3ccccc23)cc1S(=O)(=O)N1CCCCC1", "survival": "65% (inactive)"}, {"smiles": "COC(=O)c1ccc(NC(=O)CCS(=O)(=O)c2ccc(Br)cc2)cc1", "survival": "77% (inactive)"}, {"smiles": "CCc1ccc(NC(=O)CN2CCN(Cc3ccccc3)S2(=O)=O)cc1", "survival": "68% (inactive)"}, {"smiles": "O=C1OC(C(=O)Nc2ccc(Cl)c(C(F)(F)F)c2)Cc2ccccc21", "note": "(stereo not given)", "survival": "55% (inactive)"}, {"smiles": "CC1CCc2c(sc(NC(=O)c3ccccc3)c2C(=O)Nc2ccccc2)C1", "note": "(stereo not given)", "survival": "42% (active)"}, {"smiles": "CCN(C(=O)c1ccc(C(=O)N(CC)c2ccccc2C)cc1)c1ccccc1C", "survival": "68% (inactive)"}, {"smiles": "Cc1c(NC(=O)c2ccc(Br)o2)cccc1-c1nc2ccccc2o1", "survival": "60% (inactive)"}, {"smiles": "Cc1ccsc1CN(C(=O)COc1ccccc1Cl)C1CCS(=O)(=O)C1", "note": "(stereo not given)", "survival": "86% (inactive)"}, {"smiles": "CCC1Oc2ccc(C)cc2N(CC(=O)NCCc2ccccc2)C1=O", "note": "(stereo not given)", "survival": "80% (inactive)"}, {"smiles": "CCc1ccc(NC(=O)c2ccc3c(c2)nnn3CC)cc1", "survival": "-4% (active)"}, {"smiles": "O=C(NCCO)c1nc2ccccc2s1", "survival": "73% (inactive)"}, {"smiles": "COc1cccc(CNC(=O)COCc2cc(-c3ccc4c(c3)OCO4)on2)c1", "survival": "37% (active)"}, {"smiles": "COc1cc(C2c3c(-c4cc(C)ccc4O)n[nH]c3C(=O)N2Cc2cccnc2)cc(OC)c1OC", "note": "(stereo not given)", "survival": "83% (inactive)"}, {"smiles": "Cc1cc(C)c2c(n1)SCC(=O)N2CC(=O)Nc1c(C)cccc1C", "survival": "98% (inactive)"}, {"smiles": "COc1ccc(-c2noc(-c3ccc(N4CCCC4)c([N+](=O)[O-])c3)n2)cc1OC", "survival": "59% (inactive)"}, {"smiles": "CNC(=O)Cn1nc(-c2ccc(Cl)cc2)c2ccccc2c1=O", "survival": "52% (inactive)"}, {"smiles": "Cc1ccccc1Cn1c(CN2CCN(c3cc(Cl)ccc3C)CC2)nc2c1c(=O)[nH]c(=O)n2C", "survival": "106% (inactive)"}]}]}
